Values without a mark were called inactive. Records with an inconclusive call do not appear. Activity calls are given as the source filed them. The call rests on the fitted dose curve; in most records, active means well fitted curve in the direction sought with a large enough effect in the repeat runs; inconclusive means weak or mixed curves; inactive means no such curve, though single readings can be large; an effect the other way counts as inactive or inconclusive.

Potency, outcome and max response data for 14 molecules are collected here from PubChem BioAssay (Tox21).

A short description of test [1]: A CellTox Green Cytotoxicity Assay to monitor cytotoxicity in HEK293 cells - 40 hour (AID 1224871). Further: nearly all actives have a fitted effect of over 45% in size. The method, boiled down: (§1)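 Fluorescence intensity, read at 0, 8, 16, 24, 32 and 40 h of compound treatment, reflected dye binding to DNA of dead HEK293 cells; compounds (23 nL, DMSO) were added 5 h after plating cells with reagent.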
The nature of test [2]: qHTS RealTime-Glo MT Cell Viability Assay in HEK293 cells - 16 hour (AID 1224872). Further: nearly all actives have a fitted effect of over 50% in size. Further: potency means the concentration at half of the fitted maximal effect. The method, boiled down:
(§2)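 Tox21 10K qHTS, HEK293, 600 cells/well, RealTime-Glo reagent co-dispensed with cells; 5 h preincubation, compound by pintool, 37 C, luminescence at 0–40 h.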
(qHTS replaces the single test concentration by a dilution series.)

The nature of test [3]: qHTS RealTime-Glo MT Cell Viability Assay in HepG2 cells - 8 hour (AID 1224873). Further: nearly all actives have a fitted effect of over 55% in size. An outline of the steps: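 Real-time viability: cells seeded at 600 per well together with NanoLuc and cell-permeant prosubstrate, compounds added after 5 h incubation. Luminescence tracked at 0, 8, 16, 24, 32 and 40 h of exposure.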
The nature of test [4]: qHTS RealTime-Glo MT Cell Viability Assay in HEK293 cells - 40 hour (AID 1224874). Further: nearly all actives have a fitted effect of over 50% in size. Further: potency means the concentration at half of the fitted maximal effect. As to conditions: RealTime-Glo luminescence; max response: stronger effect = lower value. The method, boiled down:
(§3)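 Viable HEK293 cells reduce a cell-permeant prosubstrate; the product diffuses out and is consumed by NanoLuc in the medium to give light. Compounds went in after a 5 h incubation and plates were read over the treatment course.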

Test [5] is described as follows: A CellTox Green Cytotoxicity Assay to monitor cytotoxicity in HEK293 cells - 24 hour (AID 1224875). Further: series mostly up to about 77 µM; nearly all actives have a fitted effect of over 45% in size. The method, boiled down: as §1
A short description of test [6]: A CellTox Green Cytotoxicity Assay to monitor cytotoxicity in HepG2 cells - 16 hour (AID 1224876). Further: nearly all actives have a fitted effect of over 45% in size. The method, boiled down:
(§4)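 Using 1536-well format, dye-containing HepG2 suspension was seeded, allowed 5 h at 37 C/5% CO2, dosed by pintool with compounds, positive and negative controls, and imaged for fluorescence across 40 h.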

Test [7] in a line: qHTS RealTime-Glo MT Cell Viability Assay in HepG2 cells - 32 hour (AID 1224877). Further: nearly all actives have a fitted effect of over 55% in size. An outline of the steps: (§5)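 Cells + NanoLuc/prosubstrate dispensed (600 cells/well) → 5 h at 37 C/5% CO2 → compounds in DMSO transferred → 40 h incubation at 37 C, luminescence read at 0, 8, 16, 24, 32, 40 h.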
The nature of test [8]: A CellTox Green Cytotoxicity Assay to monitor cytotoxicity in HepG2 cells - 24 hour (AID 1224878). Further: nearly all actives have a fitted effect of over 45% in size. The method, boiled down: as §4
A short description of test [9]: A CellTox Green Cytotoxicity Assay to monitor cytotoxicity in HepG2 cells - 40 hour (AID 1224879). Further: nearly all actives have a fitted effect of over 40% in size. An outline of the steps:
as §4

A short description of test [10]: qHTS RealTime-Glo MT Cell Viability Assay in HEK293 cells - 0 hour (AID 1224880). An outline of the steps:
as §3

Test [11] in a line: A CellTox Green Cytotoxicity Assay to monitor cytotoxicity in HEK293 cells - 32 hour (AID 1224881). Further: nearly all actives have a fitted effect of over 40% in size. The method, boiled down:
as §1

Test [12] in a line: A CellTox Green Cytotoxicity Assay to monitor cytotoxicity in HepG2 cells - 0 hour (AID 1224882). Further: nearly all actives have a fitted effect of over 35% in size. An outline of the steps:
as §4

Test [13] is described as follows: A CellTox Green Cytotoxicity Assay to monitor cytotoxicity in HepG2 cells - 32 hour (AID 1224883). Further: nearly all actives have a fitted effect of over 50% in size. An outline of the steps:
as §4

Test [14] can be described thus: A CellTox Green Cytotoxicity Assay to monitor cytotoxicity in HEK293 cells - 8 hour (AID 1224884). Further: nearly all actives have a fitted effect of over 35% in size. An outline of the steps: as §1
A short description of test [15]: qHTS RealTime-Glo MT Cell Viability Assay in HepG2 cells - 16 hour (AID 1224885). Further: nearly all actives have a fitted effect of over 50% in size. The method, boiled down:
as §5

Test [16] is described as follows: qHTS RealTime-Glo MT Cell Viability Assay in HEK293 cells - 24 hour (AID 1224886). Further: nearly all actives have a fitted effect of over 50% in size. Further: potency means the concentration at half of the fitted maximal effect. An outline of the steps:
as §2

Test [17] in a line: qHTS RealTime-Glo MT Cell Viability Assay in HEK293 cells - 8 hour (AID 1224887). Further: nearly all actives have a fitted effect of over 50% in size. Further: potency means the concentration at half of the fitted maximal effect. The method, boiled down:
as §3

The nature of test [18]: A CellTox Green Cytotoxicity Assay to monitor cytotoxicity in HEK293 cells - 16 hour (AID 1224888). Further: nearly all actives have a fitted effect of over 35% in size. The method, boiled down:
as §1

The nature of test [19]: qHTS RealTime-Glo MT Cell Viability Assay in HepG2 cells - 0 hour (AID 1224889). Further: nearly all actives have a fitted effect of over 50% in size. The method, boiled down: as §5
Test [20] can be described thus: A CellTox Green Cytotoxicity Assay to monitor cytotoxicity in HepG2 cells - 8 hour (AID 1224890). Further: nearly all actives have a fitted effect of over 45% in size. The method, boiled down: as §4
On the % scale 0 is the no-effect control and ±100 the full control effect.

Regarding `Cc1cc(N)n(-c2ccccc2)n1`, the Potency result in test [1], in [2], in test [5], in [6], in [7] and in test [8] was “inactive” throughout. Also, the Potency entry in test [9], in [10], in [11], in test [12], in [13] and in [14] was “inactive” throughout. Also, the Potency result in test [16], in test [17], in test [18], in [19] and in test [20] was “inactive” throughout. For the same molecule, the outcome in test [3] and in [15] was inactive. Moreover, the max response in test [4] was -5.72%.
With `CCCCCC1CCC(=O)O1` (stereo not given), the Potency entry in test [1], in test [2], in test [5], in test [6], in test [7] and in test [8] was “inactive” throughout. Further, the Potency entry in test [9], in [10], in test [11], in test [12], in [13] and in test [14] was “inactive” throughout. Moreover, the Potency entry in test [16], in [17], in test [18], in test [19] and in [20] was “inactive” in each case. For the same molecule, the molecule was classed as inactive in [3] and in test [15]. The max response in test [4] is 24.1%.
Regarding `O=C(O)c1cccc(C(=O)O)c1C(=O)O`, the Potency result in [1], in [2], in [5], in [6], in test [7] and in test [8] was “inactive” in each case. For the same molecule, the Potency result in test [9], in test [10], in test [11], in test [12], in [13] and in [14] was “inactive” in each case. The Potency result in test [16], in test [17], in [18], in test [19] and in [20] was “inactive” each time. In addition, the molecule was called inactive in test [3] and in test [15]. For the same molecule, in test [4], the max response is -17%.
Take `C=CC(=O)OCCCCCCCCCC`: the Potency entry in test [1], in [2], in test [5], in [6], in test [7] and in test [8] was “inactive” in each case. Moreover, the Potency entry in test [9], in test [10], in test [11], in test [12], in test [13] and in test [14] was “inactive” each time. In addition, the Potency entry in test [16], in test [17], in test [18], in test [19] and in test [20] was “inactive” each time. In addition, the molecule was classed as inactive in test [3] and in test [15]. Also, the max response in test [4] is 12.1%.
For `CC(=O)Nc1ccn(C2COC(COC(=O)c3ccccc3)O2)c(=O)n1` (stereo not given), the Potency entry in test [1], in test [2], in test [5], in [6], in [7] and in test [8] was “inactive” in each case. For the same molecule, the Potency entry in test [9], in test [10], in [11], in test [12], in test [13] and in [14] was “inactive” each time. The Potency entry in [16], in test [17], in [18], in [19] and in [20] was “inactive” in each case. Also, the call in [3] and in test [15] was inactive. In [4], the max response was 3.96%.
`COC(=O)c1cc(Cl)ccc1[N+](=O)[O-]`: the Potency result in test [1], in [2], in test [5], in test [6], in [7] and in test [8] was “inactive” throughout. In addition, the Potency result in test [9], in test [10], in test [11], in [12], in [13] and in [14] was “inactive” each time. Besides, the Potency result in test [16], in [17], in test [18], in test [19] and in test [20] was “inactive” each time. The molecule was called inactive in test [3] and in test [15]. Further, in [4], the max response is -14.8%.
With `NC(=O)c1cc[n+](CC2=C(C(=O)[O-])N3C(=O)[C@@H](NC(=O)Cc4cccs4)[C@H]3SC2)cc1`, the Potency result in [1], in test [2], in test [5], in [6], in [7] and in test [8] was “inactive” in each case. The Potency result in test [9], in test [10], in test [11], in test [12], in test [13] and in test [14] was “inactive” throughout. Besides, the Potency entry in [16], in test [17], in [18], in test [19] and in test [20] was “inactive” in each case. The call in [3] and in [15] was inactive. Besides, in [4], the max response is 4.75%.
Regarding `Cc1c(Cl)cccc1[N+](=O)[O-]`, the Potency result in test [1], in [2], in [5], in test [6], in [7] and in test [8] was “inactive” in each case. Moreover, the Potency result in test [9], in test [10], in test [11], in test [12], in [13] and in test [14] was “inactive” each time. Further, the Potency entry in test [16], in test [17], in [18], in [19] and in test [20] was “inactive” in each case. Moreover, the molecule was called inactive in test [3] and in [15]. Also, the max response in test [4] is -7.04%.
For the molecule `Nc1ccc(C(=O)Oc2ccccc2)c(O)c1`, the Potency result in test [1], in [2], in test [5], in test [6], in [7] and in test [8] was “inactive” each time. The Potency result in test [9], in [10], in [11], in test [12], in [13] and in [14] was “inactive” in each case. Also, the Potency result in [16], in test [17], in test [18], in [19] and in test [20] was “inactive” throughout. Moreover, the molecule was classed as inactive in test [3] and in test [15]. Besides, the max response in test [4] was -15.9%.
Turning to `Cc1c(Nc2ncccc2C(=O)O)cccc1C(F)(F)F`, the Potency entry in [1], in [2], in test [5], in [6], in [7] and in test [8] was “inactive” throughout. The Potency entry in test [9], in test [10], in test [11], in test [12], in test [13] and in test [14] was “inactive” in each case. Besides, the Potency result in [16], in test [17], in test [18], in [19] and in [20] was “inactive” each time. Also, the molecule was called inactive in [3] and in test [15]. In test [4], the max response is 0.365%.
As for `CNc1ccccc1`, the Potency entry in test [1], in test [2], in test [5], in test [6], in [7] and in [8] was “inactive” throughout. For the same molecule, the Potency entry in [9], in test [10], in [11], in test [12], in test [13] and in [14] was “inactive” each time. In addition, the Potency entry in test [16], in [17], in test [18], in test [19] and in test [20] was “inactive” in each case. In addition, the outcome in test [3] and in test [15] was inactive. In addition, the max response in test [4] was 4.77%.
As for `CCCCCO`, the Potency result in test [1], in test [2], in [5], in test [6], in [7] and in [8] was “inactive” in each case. For the same molecule, the Potency entry in test [9], in [10], in test [11], in test [12], in test [13] and in test [14] was “inactive” throughout. The Potency entry in test [16], in test [17], in [18], in [19] and in test [20] was “inactive” in each case. Besides, the molecule was called inactive in test [3] and in test [15]. The max response in test [4] was 1.46%.
Take `CCOc1cc(OCC)c(C(C)=O)cc1OCC`: the Potency result in test [1], in test [5], in [6], in test [7], in test [8] and in test [9] was “inactive” each time. Moreover, the Potency result in [10], in test [11], in test [12], in [13], in test [14] and in test [18] was “inactive” throughout. Moreover, the Potency entry in [19] and in [20] was “inactive” throughout. The Potency in test [2], in test [4], in [16] and in test [17] was 19.2 µM (active) in each case. Besides, the call in test [3] and in test [15] was inactive.
For the molecule `CC(C)(C)N`, the Potency result in test [1], in test [2], in test [5], in [6], in test [7] and in test [8] was “inactive” each time. The Potency entry in test [9], in test [10], in test [11], in [12], in test [13] and in test [14] was “inactive” throughout. Further, the Potency entry in test [16], in test [17], in [18], in test [19] and in test [20] was “inactive” throughout. The call in [3] and in [15] was inactive. In test [4], the max response was 1.55%.
